According to PubChem BioAssay AID651965 (National Center for Advancing Translational Sciences (NCATS), 2013):
About 6,400 (1.9%) of roughly 340,000 compounds were called active. Entries that show only a call come without a potency. Roughly 4% stayed inconclusive and do not appear here. This is one part of a sample in which actives are shown more often than they occur. Calls come from the whole dose curve; as a rule, active = well fitted falling curve with a large enough effect; inconclusive = small, poorly fitted or top-dose-only effect; inactive = no such curve, though single readings can be large or run the other way.

The compounds below were run against ATP-dependent Clp protease proteolytic subunit (Bacillus subtilis (strain 168)) (UniProt P80244) (assay: qHTS Assay for Activators of ClpP). Details: purified B. subtilis ClpP, FRET peptide cleavage, 20 min; series mostly up to 57.5 µM.
Source text: The Clp protease proteolytic subunit (ClpP) is the core unit of the Clp complex belonging to the peptidase family S14 that hydrolyzes protein into small peptides in the presence of ATP and magnesium. It is ubiquitously expressed and is the major protease in bacteria. […] Unlike common antibiotics that simply interfere with the essential enzyme activity, ADEP binding activates the ClpP core in the absence of the regulatory Clp-ATPases leading to uncontrolled proteolysis and eventually cell death. Activators binding to the docking site on ClpP can also block formation of the ClpXP and ClpA/C-P holoenzyme complexes interfering with the normal biological functions of ClpP and thus have the potential to become new anti-microbials.
To identify activators of ClpP, a FRET based quenching reversal assay was developed using a purified B. subtilis ClpP and a decapeptide substrate (FRET-FV). The FRET-FV is tagged with a fluorescent molecule amino benzoic acid (donor) at the N-terminus and a nitrotyrosine quencher (acceptor) at the C-terminus. FRET-FV cleaves upon activation of ClpP with ADEP treatement and reverses the quenching effect of the nitrotyrosine causing an increase in fluorescence emission signal at 430nm. This assay was used to screen the Molecular Libraries Small Molecule Repository (MLSMR).
NIH Molecular Libraries Probe Production Centers Network [MLPCN]
NIH Chemical Genomics Center [NCGC]
Assay Submitter (PI): Michael Maurizi, National Cancer Institute
Two and a half microL/well of purified enzyme solution (final concentrations 10 microg/mL B. subtilis ClpP in 100 mM Tris/HCl pH8, 100 mM KCl, 0.05% low protease BSA, 2.5% glycerol, 0.01% Tween-20 buffer) was dispensed into 1536-well assay plates (Greiner, black solid, medium-binding plates) with Aurora Discovery BioRAPTR Flying Reagent Dispenser (FRD, Beckton-Dickenson). Compound solution (23 nL) was transferred to the assay plate using Kalypsys pin tool equipped with a 1536-pin tool. […] FRET signals at time 0 and after 20 min room temperature incubation were obtained using the PerkinElmer Envision plate reader with 320nm excitation and 430nm emission filters. Delta FRET value (Time 20 - Time 0) was calculated and normalized to the delta FRET value of positive control ADEP (5.8 microM final concentration) and negative control DMSO and no enzyme wells.
Note: the source files actives as falling curves though it sought activators and does not explain the sign; nearly all actives have a fitted effect of over 65% in size.

Chain of ATP-dependent Clp protease proteolytic subunit (Bacillus subtilis (strain 168)) (P80244 whole entry, looked up): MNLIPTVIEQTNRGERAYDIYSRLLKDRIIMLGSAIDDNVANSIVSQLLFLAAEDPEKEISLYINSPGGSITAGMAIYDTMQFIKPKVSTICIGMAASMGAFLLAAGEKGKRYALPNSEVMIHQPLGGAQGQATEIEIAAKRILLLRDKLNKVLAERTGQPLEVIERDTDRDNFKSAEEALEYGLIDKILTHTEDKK

Row | Structure (SMILES) | Potency
1 | Cc1ccc(C(=O)N/C(=C/C=C/c2ccccc2)C(=O)NCc2ccco2)cc1 | inactive
2 | COc1ccc2oc(=O)c(C(=O)O)cc2c1 | 20 µM (active)
3 | O=[N+]([O-])c1cccc2ncccc12 | inactive
4 | O=C(C(=O)N1CCC(c2ccccc2)CC1)c1ccccc1 | inactive
5 | CCCOc1ccc(F)cc1-c1cc(C(=O)Nc2ccc(F)c(Cl)c2)[nH]n1 | inactive
6 | CN(N=O)c1ccc(C=C2c3ccccc3-c3ccccc32)cc1 | inactive
7 | CN(C)Cc1ccc(F)cc1Sc1cc(Cl)ccc1Cl | 12.6 µM (active)
8 | O=C(Nc1cccc(NC(=O)N2CCN(c3ccccc3)CC2)c1)N1CCN(c2ccccc2)CC1 | inactive
9 | O=C1Nc2ccccc2-n2nnnc2C1N1CCN(c2cccc(C(F)(F)F)n2)CC1 (stereo not given) | inactive
10 | COc1cc2cc(CN(CCN3CCCC3)C(=O)Nc3ccccc3Cl)c(=O)[nH]c2cc1OC | 3.16 µM (active)
11 | O=[N+]([O-])c1ccc(CN2CC(N3CC=CC3)CS2(=O)=O)cc1 (stereo not given) | inactive
12 | O=C(OCC(=O)N1CCN(C(=O)c2ccco2)CC1)c1cccc(O)c1 | inactive
13 | C=C(C)CSc1nc(N)c2c3c(sc2n1)CCC3 | 12.6 µM (active)
14 | O=C1C[C@H]2C=CCc3cccc(c32)CN1Cc1ccccc1 | inactive
15 | CN(C)c1ccc(/C=C/c2sc3ccccc3[n+]2C)cc1 | inactive
16 | N#Cc1c(N)n(CCOC(=O)c2ccc(Cl)cc2)c2nc3ccccc3nc12 | 28.2 µM (active)
17 | CN(C)CCNC(=O)c1cccc(-c2cnc3c(NC=O)cc(-c4cccc(C(F)(F)F)c4)cn23)c1 | inactive
18 | O=C(CSC1=Nc2ccccc2C2=NC(CC(=O)NCc3ccco3)C(=O)N12)NCc1ccco1 (stereo not given) | inactive
19 | C[C@@H]1CN([C@@H](C)CO)C(=O)c2c(c3ccccc3n2C)-c2ccccc2CO[C@H]1CN(C)C(=O)C1CC1 | inactive
20 | CCC(C)n1[nH]c(=O)c2c(C)cc(C)nc21 (stereo not given) | inactive
21 | Cc1nc2ccccc2cc1O | 3.55 µM (active)
22 | COc1cc(C=C(OC(C)=O)c2ccc3c(c2)OCO3)cc(OC)c1OC | inactive
23 | COc1ccc(Cl)cc1NC(=O)C(C)N1CCc2ccccc21 (stereo not given) | 28.2 µM (active)
24 | COc1ccc(-c2cc(C(=O)NCCCN3CCCC3=O)c3ccccc3n2)cc1OC | inactive
25 | O=C(NC(c1ccc(Cl)cc1)c1cnccn1)C1CCN(Cc2ccc(Cl)cc2)CC1 (stereo not given) | inactive

Row | Structure (SMILES) | Potency
26 | OC(c1ccccc1)c1nc(-c2cnc3ccccc3c2)cs1 (stereo not given) | inactive
27 | CCSc1nc(-c2ccc(OC)cc2)cc(-c2ccc(OC)cc2)c1C#N | 22.4 µM (active)
28 | Cc1ccc(-c2cc(C(=O)NC3CCN(Cc4ccccc4)CC3)c3ccccc3n2)cc1 | inactive
29 | CCOC(=O)NN1C(=O)c2ccccc2NC1c1ccccc1O (stereo not given) | 25.1 µM (active)
30 | CCc1nc2ccc(C(=O)NC3CCN(Cc4ccccc4)CC3)cn2c1N(CC)CCOC | inactive
31 | O=S(=O)(c1ccc(F)cc1)N1CC=C(c2ccccc2)CC1 | inactive
32 | CCOC(=O)CN1CCC(c2ccccc2)CC1 | inactive
33 | COC(=O)[C@]12CCCCC=C1N(Cc1cccc3ccccc13)C(=O)[C@H](CC(=O)N1CCOCC1)C2 | inactive
34 | COc1ccc(CCNc2nc(-c3ccc(Cl)cc3)cc(C(F)(F)F)n2)cc1OC | inactive
35 | CCc1ccc(-c2cc3c(=O)n(CC(=O)NCCCN4CCN(Cc5ccccc5)CC4)nc(C)n3n2)cc1 | inactive
36 | CCCCCCCNc1ccc(/C=C/c2ccnc3ccccc23)cc1 | inactive
37 | Cc1cccc(CNC(=O)c2sc(=O)n(Cc3ccccc3C)c2C)c1 | inactive
38 | CCCCCc1c(Cc2ccccc2)ncn1CCc1ccccc1OC | inactive
39 | Cc1ccc(NC(=O)Cn2sc3ccccc3c2=O)cc1 | inactive
40 | Cc1nccn1-c1ccc(NC(=O)[C@H]2O[C@@H](n3ccc(=O)[nH]c3=O)[C@H](O)[C@@H]2O)cc1 | inactive
41 | COc1ccc(OC)c(NC(=O)C2(C)CCN2C(=O)Cc2ccccc2)c1 (stereo not given) | inactive
42 | CN1CCCN(S(=O)(=O)c2ccc3c(c2)OCCO3)CC1 | inactive
43 | Cc1ccc(-c2ccc(=O)n(Cc3ccc(F)cc3Cl)n2)cc1 | inactive
44 | CCOC(=O)[C@H]1Nc2ccc(Cl)cc2[C@@H]2[C@H]1C1CC(c3ccccc31)N2C(=O)OCc1ccccc1 (stereo not given in full) | inactive
45 | O=C(c1ccco1)N(Cc1cccs1)c1ccc(O)cc1 | inactive
46 | O=C(Nc1ccc(-c2nc3cc(NC(=O)c4ccccc4Cl)ccc3o2)cc1)c1ccccc1Cl | inactive
47 | Cc1ccc(S(=O)(=O)N2CCC(C)CC2)cc1C(=O)NCc1ccccn1 | inactive
48 | COc1cccc(S(=O)(=O)NCc2ccc(C(=O)NCc3ccccn3)cc2)c1 | inactive
49 | CC(=O)OC[C@@H]1CN(Cc2ccccc2)C[C@H](n2cnc3c(NCc4ccco4)ncnc32)O1 | inactive
50 | COc1ccc(-c2ccc(CN3C(CC(C)C)C(=O)N(Cc4cn(CC5CCCCC5)nn4)CCS3(=O)=O)cc2)cn1 (stereo not given) | inactive
